Experimental findings from PubChem BioAssay are described below.

“And” between values parts separate entries of the source, which are not always exact repeats. Equal entries are not always repeated. The source made the active and inactive calls. Unless noted, the rule behind the calls is not given here. Square brackets hold non-standard residues; d marks the D form. Peptide text beside a SMILES is read from it. Phe(ol) = N[C@H](CO)Cc1ccccc1; Nle = CCCC[C@H](N)C(=O)O; Aib = CC(C)(N)C(=O)O

Assay [1] in a line: sensitizers of A549 cells to miR-34 induction, primary screen, imaging, A549 dox-inducible miR-34, nuclei and caspase counts (AID 1347080;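 active = compounds whose cell count with miR-34 switched on is under 0.7 times the count with it off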). The following applies: A549 miR-34 inducible, Hoechst nuclei count, 48 h.
A short description of assay [2]: inhibitors of Cryptococcus chitosan production, flow cytometry, Cibacron Brilliant Red staining (AID 1347148).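 Note: compound exposure lasted three days at 37 degrees C.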 As to conditions: Cryptococcus neoformans chitosan, stronger effect = lower value; at 10 µM unless noted. A general note: A flow cytometer gives signals particle by particle.
Assay [3] in a line: hESC survival regulators, cell-based (AID 493140).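 Note: cells exposed to compounds for four days before counting.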 As to conditions: human embryonic stem cell survival screen; stronger effect = higher value.
Setting [4] is: stronger effect = lower value, cell number ratio, induced over uninduced.
[5] abbreviates: measured here: relative caspase fold change +Dox/-Dox.
[6] abbreviates: measured here: total cells with miR-34 induction, stronger effect = lower value.
The mark [7] stands for this setting: measured here: total cells without miR-34 induction.

As for `CCCCCCCCCCCCCCCCOC[C@H](CO)OC`, the fold change in assay [1] (setting [4]) was 0.866 (inactive); in assay [1] (setting [5]), 0.894. Moreover, the cell count was 4770 in assay [1] (setting [6]) and 5500 in assay [1] (setting [7]). In addition, in assay [2], the fold fluorescence was 4.63 (inactive).

For the compound `c1ccc(CN(CCN(Cc2ccccn2)Cc2ccccn2)Cc2ccccn2)nc1`, the fold change in assay [1] (setting [4]) is 0.775 (inactive); in assay [1] (setting [5]), 2.99. Besides, the cell count stood at 418 in assay [1] (setting [6]) and 538 in assay [1] (setting [7]). For the same compound, the fold fluorescence in assay [2] was 9.33 [at 117.8 µM] (inactive).

On to `CCCCC[C@H](O)CC(=O)CCc1ccc(O)c(OC)c1`, for which the fold change in assay [1] (setting [4]) is 0.985 (inactive); in assay [1] (setting [5]) it was 0.961. For the same compound, the cell count in assay [1] (setting [6]) is 5360; in assay [1] (setting [7]), 5440. The fold fluorescence in assay [2] was 5.62 [at 169.8 µM] (inactive).

In the case of `CCCC[C@@H](C=O)NC(=O)[C@H](CC(C)C)NC(=O)[C@H](CC(C)C)NC(C)=O` (Ac-Leu-Leu-[Nle]-aldehyde), the fold change in assay [1] (setting [4]) was 0.909 (inactive); in assay [1] (setting [5]), 1.22. For the same compound, the cell count in assay [1] (setting [6]) is 1540; in assay [1] (setting [7]), 1700. In assay [2], the fold fluorescence is 4.19 [at 130.4 µM] (inactive).

For `CN([C@@H](Cc1ccc(OS(=O)(=O)c2cccc3cnccc23)cc1)C(=O)N1CCN(c2ccccc2)CC1)S(=O)(=O)c1cccc2cnccc12`, the fold change is 0.962 (inactive) in assay [1] (setting [4]) and 1.57 in assay [1] (setting [5]). Further, the cell count in assay [1] (setting [6]) was found to be 5440; in assay [1] (setting [7]), 5650. The fold fluorescence in assay [2] was 3.04 [at 69.3 µM] (inactive).

Regarding `CCCCC[C@@H](O)/C=C/[C@H]1[C@H](C/C=C\CCCC(=O)O)[C@H](O)C[C@@H]1O`, the fold change was 1.15 (inactive) in assay [1] (setting [4]) and 0.636 in assay [1] (setting [5]). Moreover, the values for the cell count in assay [1] (setting [6]) and in assay [1] (setting [7]) were 6980 and 6050, respectively. In addition, the fold fluorescence in assay [2] is 3.65 (inactive).

In the case of `NC1=NC2C(N=C(Br)N2C2O[C@H]3COP(=O)(O)O[C@@H]3[C@@H]2O)C(=O)N1` (stereo not given in full), the fold change was 0.962 (inactive) in assay [1] (setting [4]) and 1.29 in assay [1] (setting [5]). For the same compound, the cell count in assay [1] (setting [6]) is 6370; in assay [1] (setting [7]), 6620. Besides, the fold fluorescence in assay [2] was 4.24 [at 117.3 µM] (inactive).

For `CCCCCCCCCCCCCCCCOC[C@H](CO)OC(C)=O`, the figures for the fold change in assay [1] (setting [4]) and in assay [1] (setting [5]) were 0.961 (inactive) and 1.5, respectively. Moreover, the cell count in assay [1] (setting [6]) came to 5130; in assay [1] (setting [7]), 5340. For the same compound, the fold fluorescence in assay [2] was 4.43 (inactive).

As for `CCCCC/C=C\C\C=C/C=C/C=C/[C@@H](SC[C@H](N)C(=O)O)[C@@H](O)CCCC(=O)O`, the figures for the fold change in assay [1] (setting [4]) and in assay [1] (setting [5]) were 1.09 (inactive) and 1.02, respectively. Moreover, the cell count in assay [1] (setting [6]) stood at 6150; in assay [1] (setting [7]) it was 5660. Moreover, the fold fluorescence in assay [2] is 3.87 [at 1 µM] (inactive).

As to `COc1ccc([C@H]2Sc3ccccc3N(CCN(C)C)C(=O)[C@H]2OC(C)=O)cc1`, the fold change was 1.07 (inactive) in assay [1] (setting [4]) and 1.13 in assay [1] (setting [5]). Moreover, the cell count in assay [1] (setting [6]) stood at 5870; in assay [1] (setting [7]), 5500. Further, the fold fluorescence in assay [2] is 4.51 [at 120.6 µM] (inactive) and 3.48 [at 120.6 µM] (inactive).

As for `CCC(C)[C@H](NS(=O)(=O)c1cccc2ccccc12)C(=O)N[C@H](C=O)Cc1c[nH]c2ccccc12` (stereo not given in full), the fold change in assay [1] (setting [4]) was 0.877 (inactive); in assay [1] (setting [5]) it was 1.24. For the same compound, the cell count in assay [1] (setting [6]) worked out at 2990; in assay [1] (setting [7]) it was 3410. In addition, the fold fluorescence in assay [2] was 3.23 [at 101.7 µM] (inactive).

For the compound `CC(=O)NC(C)(C)C(=O)N1CCC[C@H]1C(=O)NC(C)(C)C(=O)N[C@@H](C)C(=O)NC(C)(C)C(=O)N[C@@H](C)C(=O)N[C@@H](CCC(N)=O)C(=O)NC(C)(C)C(=O)N[C@H](C(=O)NC(C)(C)C(=O)NCC(=O)N[C@@H](CC(C)C)C(=O)NC(C)(C)C(=O)N1CCC[C@H]1C(=O)N[C@H](C(=O)NC(C)(C)C(=O)NC(C)(C)C(=O)N[C@@H](CCC(=O)O)C(=O)N[C@@H](CCC(N)=O)C(=O)N[C@H](CO)Cc1ccccc1)C(C)C)C(C)C` (Ac-[Aib]P[Aib]A[Aib]AQ[Aib]V[Aib]GL[Aib]PV[Aib][Aib]EQ[Phe(ol)]), the fold change in assay [1] (setting [4]) was 1.08 (inactive); in assay [1] (setting [5]), 1.3. Moreover, the cell count in assay [1] (setting [6]) was 1460; in assay [1] (setting [7]), 1350. In assay [2], the fold fluorescence is 7.73 [at 25.5 µM] (inactive).

For the compound `Nc1ncnc2c1nc(Br)n2C1O[C@H]2COP(=O)(O)O[C@@H]2[C@@H]1O` (stereo not given in full), the fold change in assay [1] (setting [4]) is 0.835 (inactive); in assay [1] (setting [5]), 1.27. For the same compound, the cell count in assay [1] (setting [6]) was found to be 4570; in assay [1] (setting [7]), 5470. Further, the fold fluorescence in assay [2] was 3.88 [at 122.5 µM] (inactive).

Take `CCCCCCCC/C=C\CCCCCCCC(=O)OC[C@H](CO)OC(=O)CCCCCCC/C=C\CCCCCCCC`: the fold change was 1.03 (inactive) in assay [1] (setting [4]) and 0.954 in assay [1] (setting [5]). The cell count turned out to be 5310 in assay [1] (setting [6]) and 5170 in assay [1] (setting [7]). Moreover, in assay [2], the fold fluorescence was 4.1 (inactive).

On to `COC(=O)CNC(=O)C(=O)OC`, for which the fold change in assay [1] (setting [4]) is 0.976 (inactive); in assay [1] (setting [5]), 1.36. In addition, the cell count is 6040 in assay [1] (setting [6]) and 6190 in assay [1] (setting [7]). For the same compound, in assay [2], the fold fluorescence was 3.39 (inactive).

For the compound `CC1(C)Oc2ccc(C#N)cc2[C@@H](OC2=CC(=O)CC2)[C@@H]1O`, the fold change was 0.927 (inactive) in assay [1] (setting [4]) and 1.24 in assay [1] (setting [5]). Further, the values for the cell count in assay [1] (setting [6]) and in assay [1] (setting [7]) were 5940 and 6400, respectively. In assay [2], the fold fluorescence is 3.79 [at 167 µM] (inactive).

As to `CCCCC/C=C\CC1OC1CCCCCCCC(=O)O` (stereo not given), the survival in assay [3] was 79.6 (inactive). The values for the fold change in assay [1] (setting [4]) and in assay [1] (setting [5]) were 0.903 (inactive) and 1.25, respectively. Besides, the results for the cell count in assay [1] (setting [6]) and in assay [1] (setting [7]) were 5290 and 5850, respectively. Further, the fold fluorescence in assay [2] is 2.8 [at 1 µM] (inactive).

`Nc1cc(N2CCCCC2)nc(N)[n+]1OS(=O)(=O)[O-]`: the results for the fold change in assay [1] (setting [4]) and in assay [1] (setting [5]) were 0.999 (inactive) and 1.39, respectively. Besides, the cell count in assay [1] (setting [6]) was 5860; in assay [1] (setting [7]), 5870. Besides, the fold fluorescence in assay [2] is 3.52 [at 172.8 µM] (inactive).

As to `CCCCCCCCCCCCCCCC(=O)N[C@@H](COP(=O)(O)O)C(=O)O`, in assay [3], the survival is 91.8 (inactive). Also, the fold change was 0.975 (inactive) in assay [1] (setting [4]) and 1.1 in assay [1] (setting [5]). Also, the cell count is 5800 in assay [1] (setting [6]) and 5940 in assay [1] (setting [7]). The fold fluorescence in assay [2] is 4.28 (inactive).

Regarding `CCCCC[C@H](O)/C=C/C=C\C=C\C=C\[C@@H](O)[C@@H](O)CCCC(=O)O`, in assay [3], the survival is 89.1 (inactive). Further, the figures for the fold change in assay [1] (setting [4]) and in assay [1] (setting [5]) were 0.912 (inactive) and 1.26, respectively. In addition, the values for the cell count in assay [1] (setting [6]) and in assay [1] (setting [7]) were 5670 and 6220, respectively. Also, the fold fluorescence in assay [2] is 4.45 [at 1 µM] (inactive).

For `CCCCC[C@H](O)/C=C/C=C\C/C=C\C/C=C\CCCC(=O)O`, the survival in assay [3] was 53.7 (inactive). The fold change in assay [1] (setting [4]) was 1.03 (inactive); in assay [1] (setting [5]) it was 1.58. Moreover, the cell count in assay [1] (setting [6]) came out at 5880; in assay [1] (setting [7]) it was 5700. Further, the fold fluorescence in assay [2] was 4.64 [at 1 µM] (inactive).

Turning to `CCCCC/C=C\C/C=C\C/C=C\C=C\C(=O)CCCC(=O)O`, the survival in assay [3] was 84.8 (inactive). In addition, the values for the fold change in assay [1] (setting [4]) and in assay [1] (setting [5]) were 0.886 (inactive) and 1.22, respectively. In addition, the figures for the cell count in assay [1] (setting [6]) and in assay [1] (setting [7]) were 5820 and 6560, respectively. Moreover, the fold fluorescence in assay [2] was 3.82 [at 1 µM] (inactive).

Turning to `CCC(C)[C@@H](CO[C@@H](Cc1ccccc1)C(=O)N[C@@H](CCS(C)(=O)=O)C(=O)OC(C)C)NC[C@@H](N)CS` (stereo not given in full), the results for the fold change in assay [1] (setting [4]) and in assay [1] (setting [5]) were 0.946 (inactive) and 1.27, respectively. The cell count in assay [1] (setting [6]) stood at 3500; in assay [1] (setting [7]) it was 3700. The fold fluorescence in assay [2] is 3.05 [at 89.3 µM] (inactive).
